The full ranking holds about 2,700 sequences; the median of “arbitrary fluorescence units” is about 4,100, and the highest 2% start at about 54,000. For the sample, the highest values were picked, then their nearest neighbours and some sequences at random.
Each sequence was assayed against T1, ETS1 (UniProt P14921) (assay: ETS1 binding intensity (PBM fluorescence) (arbitrary fluorescence units); higher = stronger binding). Details: ETS1 concentration 10 nM.
T1 sequence: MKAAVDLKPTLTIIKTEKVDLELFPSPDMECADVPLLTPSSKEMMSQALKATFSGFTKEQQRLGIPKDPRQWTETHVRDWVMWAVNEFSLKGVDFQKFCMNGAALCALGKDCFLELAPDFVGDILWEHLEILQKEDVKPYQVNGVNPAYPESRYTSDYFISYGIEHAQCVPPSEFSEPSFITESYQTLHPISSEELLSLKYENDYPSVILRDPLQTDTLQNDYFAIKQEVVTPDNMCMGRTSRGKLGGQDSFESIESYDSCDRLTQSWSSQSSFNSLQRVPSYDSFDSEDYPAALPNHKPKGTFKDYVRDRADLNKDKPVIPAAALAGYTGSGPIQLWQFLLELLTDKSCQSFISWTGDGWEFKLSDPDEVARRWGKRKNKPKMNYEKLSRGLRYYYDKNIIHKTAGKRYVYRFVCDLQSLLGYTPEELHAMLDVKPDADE
Method: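 gcPBM on wild-type 36-bp genomic probes with two neighbouring ETS1 sites (4-24 bp apart). Recombinant human ETS1 (10 nM) was detected with anti-ETS1 antibody fluorescence. Values are medians over 3 replicate spots. The probes sit in constant array flanks that are not printed.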

How did the ETS1 binding intensity turn out when TCTACTTCCGGTTTGCCTGTGAATTCTTTCCTGGGC was run?
Its ETS1 binding intensity is 153000.

CGTCACTTCCGGCGCCGCGTGAGGCCTTCCGGTGCC was tested. Which ETS1 binding intensity did it give?
Its ETS1 binding intensity is 73900.

How did the ETS1 binding intensity turn out when ACTGCCTTCCTGGCCTGGTGGTGAGAGGAAGTCGGG was run?
Its ETS1 binding intensity is 2260.

AGCAGGAAGGACCTCAGTCCTCCAGTGCGGATGCTG was tested. Which ETS1 binding intensity did it give?
Its ETS1 binding intensity is 207.

For AACCACTTCCGGTGAGTAGCTTCTACTTCCGGAGAC, which ETS1 binding intensity is on record?
Its ETS1 binding intensity is 135000.

TTCCTCTCCTTTCCGCGAGACCTTCCGCGGTTATCC was tested. Which ETS1 binding intensity did it give?
The ETS1 binding intensity was 178.

Which ETS1 binding intensity does the source give for GCGCCGGAAGCAGAGACGCGTTTCGGGAGGAAGGTG here?
Its ETS1 binding intensity is 3580.

With GCGCCGCCTCAGTTCCGCGGCTTCCGGCCACAGAGT as the sequence, how does the ETS1 binding intensity read?
Its ETS1 binding intensity is 8030.

Which ETS1 binding intensity does the source give for CTTCCACATCTTCCTGCAGAGCATCCTGTCTGTGCA here?
Its ETS1 binding intensity is 4230.

GTTATGATAACGGAACTACAGTTCCTCCAGGATGGA was tested. Which ETS1 binding intensity did it give?
The ETS1 binding intensity was 195.

With CCTCCCGGAAGCCGCTGGCCCGCGCCGGAAAAGGTG as the sequence, how does the ETS1 binding intensity read?
Its ETS1 binding intensity is 7300.

For TGCGGGGCGGAAGCCGGGGCGTGACTTCCGGCGCCG, which ETS1 binding intensity is on record?
The ETS1 binding intensity was 11600.

How did the ETS1 binding intensity turn out when AGCATCTGCTGGGGGAAACGGAAGCAGCCCAGATGG was run?
Its ETS1 binding intensity is 774.

TGAAGGCTTCCGCCAAGGTGAGGGGCTTCCTCTGGG was tested. Which ETS1 binding intensity did it give?
Its ETS1 binding intensity is 9460.

How did the ETS1 binding intensity turn out when TGCCAAGTTACACTTCCTGTTTCCTCTCTGTGTGCC was run?
Its ETS1 binding intensity is 31700.

GTCACTTCCGGCAGCCGGAGGCAGCAGAGGAAGCCG was tested. Which ETS1 binding intensity did it give?
The ETS1 binding intensity was 71500.

ATGTAAAGAGGAAGTGACTCATTCTTCCTGGTGGTG was tested. Which ETS1 binding intensity did it give?
The ETS1 binding intensity was 3720.

With AAGACTTCTACTTCCGGAGACTTCCTCATGCCATGC as the sequence, how does the ETS1 binding intensity read?
Its ETS1 binding intensity is 33400.

ACAACCTTTAAACTTCCGGTTTCCTCTGTGCGAGGT was tested. Which ETS1 binding intensity did it give?
The ETS1 binding intensity was 56700.

For CGCCCCTGGGGCTTCCGCGGCGGAAGCCTAGCGTCC, which ETS1 binding intensity is on record?
Its ETS1 binding intensity is 824.

With GCGCCTGATTCACTTCCCTCTTCCGCTCTGAGGCGT as the sequence, how does the ETS1 binding intensity read?
The ETS1 binding intensity was 4680.

For CACGGTGATTTCCTGTAAACAACAGGAAATGTACAG, which ETS1 binding intensity is on record?
Its ETS1 binding intensity is 22700.

How did the ETS1 binding intensity turn out when GAGAGGCAGGAAGAGAGCAGAGCCGGAAGCACAAGG was run?
The ETS1 binding intensity was 2630.

How did the ETS1 binding intensity turn out when GAGAACTTCCGGCTGCAGTACAACCATTTCCGGGCT was run?
Its ETS1 binding intensity is 68300.

How did the ETS1 binding intensity turn out when CGCGCCGGGTGTTTCCGCTACTTCCCTGCGGCGGGG was run?
Its ETS1 binding intensity is 7930.

With CTTCGCCTTCCGCTGTGAATAATAGCTTCCTGAGGC as the sequence, how does the ETS1 binding intensity read?
The ETS1 binding intensity was 10100.

Which ETS1 binding intensity does the source give for GAGCACGACTTCCGGCCTGAAAAGGAAGTCTCCTCC here?
The ETS1 binding intensity was 89000.

Which ETS1 binding intensity does the source give for CGCTGAACTTCCCGAGCTCGGGGTGGGATGTGGCCG here?
The ETS1 binding intensity was 734.

How did the ETS1 binding intensity turn out when CAGCTAGGCTTCCTTCTCCTCCCTTCCTGTGCCTCC was run?
Its ETS1 binding intensity is 1100.

Which ETS1 binding intensity does the source give for CCCACTTCCTGCCTCACCCTGAAGATCTTCCGGGCA here?
Its ETS1 binding intensity is 56900.

Which ETS1 binding intensity does the source give for CGGCGGCTGCCGGAAAGCCACTTCCGGCCTGCTCCA here?
Its ETS1 binding intensity is 25400.

How did the ETS1 binding intensity turn out when ATTTGAAGAGCCAGGAAGGAGGAAATGCAGAGTGCA was run?
The ETS1 binding intensity was 287.

With TGCCACCACACCAGGATGCTTCCGTCTTTGAAGGCA as the sequence, how does the ETS1 binding intensity read?
Its ETS1 binding intensity is 1030.

For CTCGCAGGCTTCCCGGCTGCAACTTCCGGCGCATGC, which ETS1 binding intensity is on record?
Its ETS1 binding intensity is 14600.

Which ETS1 binding intensity does the source give for TAGTTGTCCCTTCCTTAAGCACTTCCTGTTTGATCT here?
The ETS1 binding intensity was 11900.

Which ETS1 binding intensity does the source give for GCGCTTCCGGGACGCAGGAGGCATCTGCATCCGGGG here?
The ETS1 binding intensity was 29000.

How did the ETS1 binding intensity turn out when AGCCCAAGCGCGGAAGAGGGCGGAAGGAGAACCCCT was run?
The ETS1 binding intensity was 240.

For GCAGGAGACGGAAGATGCATGGGTTTCCTGGCGCGC, which ETS1 binding intensity is on record?
The ETS1 binding intensity was 424.

CAACAGGAAATACATACCTGTCCTGAGAGGAAGCAC was tested. Which ETS1 binding intensity did it give?
The ETS1 binding intensity was 7320.

How did the ETS1 binding intensity turn out when TGATTTCCGCTTTCTCCCCAGTGATTGCTTCCTTCA was run?
The ETS1 binding intensity was 68300.

With TGCCACATCCTGTCTTTTTACCTCCTTTCCTGCTTA as the sequence, how does the ETS1 binding intensity read?
Its ETS1 binding intensity is 51200.

GCAACTTCCGCCCTGAGAAGGGTGGGGCTTCCGTCT was tested. Which ETS1 binding intensity did it give?
The ETS1 binding intensity was 63000.

With TGTTATTGGACAACTTCCAGGAAAACATCCTCAAGA as the sequence, how does the ETS1 binding intensity read?
The ETS1 binding intensity was 273.

With CGGCCTCTTCCGCGAGCCCGCGCGCCGGAAGTGGAA as the sequence, how does the ETS1 binding intensity read?
The ETS1 binding intensity was 5440.

With AGCATTCCACTTCCTGTCTTGATTCCTGTATTAGAG as the sequence, how does the ETS1 binding intensity read?
Its ETS1 binding intensity is 62700.

For GCCTTCAATTTCCGTAGGGAACCTTCCTCCCAGTGA, which ETS1 binding intensity is on record?
Its ETS1 binding intensity is 6860.

For CGTCCTGACTTCCGGGGCGGGACGGAAGAGCGGGCG, which ETS1 binding intensity is on record?
The ETS1 binding intensity was 25800.

How did the ETS1 binding intensity turn out when GCTCCGCCCCCGGAAGCCTCACTTCCGGGCGCGAGC was run?
The ETS1 binding intensity was 25300.

For GGGGCCACTTCCCGGGGCCAGGCAGGAAGCCCGCCC, which ETS1 binding intensity is on record?
Its ETS1 binding intensity is 3870.

With CTCTAGGTCTAACATCCCTCGGAAGTTCGTGCAGCG as the sequence, how does the ETS1 binding intensity read?
The ETS1 binding intensity was 175.

How did the ETS1 binding intensity turn out when GGCTTCAGGATGCATTGACAATTAAAGGAAGTCAGA was run?
The ETS1 binding intensity was 275.

How did the ETS1 binding intensity turn out when TTACACTACTTCCGCCGCCTCACTTCCGGTGACGCG was run?
The ETS1 binding intensity was 34100.

CTGTCACACAGGAAGACCACACAGGAAGACCAGGTG was tested. Which ETS1 binding intensity did it give?
The ETS1 binding intensity was 1320.

For TGGGGTTTCCTGGGGTGTTCTGTCTACATCCTGAGA, which ETS1 binding intensity is on record?
The ETS1 binding intensity was 5150.

TTCCACTTCCGGTCTTACCCGGCTACTTCCGCTGCT was tested. Which ETS1 binding intensity did it give?
The ETS1 binding intensity was 147000.

Which ETS1 binding intensity does the source give for TGCTAAACTTCCCTGGGCCCCATCAGGAAATGTGAA here?
The ETS1 binding intensity was 185.

CGGACCGGAAGTTGGGGTGACGCAATTTCCGGCGCG was tested. Which ETS1 binding intensity did it give?
The ETS1 binding intensity was 54200.

Which ETS1 binding intensity does the source give for ACAACTTCCGGCTGTAAAGATGGCGGCTTCCTAGTG here?
The ETS1 binding intensity was 96400.

GCGGTTACTTCCGGTCACTTTCGCCGGAACCTGACT was tested. Which ETS1 binding intensity did it give?
Its ETS1 binding intensity is 86200.

For TCGGGCCCTGGCTTCCGTCACTTCCGCCCGTGCCTG, which ETS1 binding intensity is on record?
The ETS1 binding intensity was 14700.

How did the ETS1 binding intensity turn out when CCATTCATTTCCTGCCTCCCCGAGTTCCGGCTGCGG was run?
The ETS1 binding intensity was 35800.

How did the ETS1 binding intensity turn out when TGAAGACGGAAACCTGAGAACACCATTTCCTGTGCT was run?
Its ETS1 binding intensity is 4470.

With GGGGCCGGAAGCTTTCGGATAACAACTTCCGCTCGG as the sequence, how does the ETS1 binding intensity read?
Its ETS1 binding intensity is 20100.

With TGCAAAGCATCCTGGGTGCCAGGCTTCCTGGGGCTT as the sequence, how does the ETS1 binding intensity read?
The ETS1 binding intensity was 1890.

With ATCTGCAGGATGTAAGAAGAATAGAAGGAAGCTGGG as the sequence, how does the ETS1 binding intensity read?
Its ETS1 binding intensity is 1930.

For GGTCCGGAAGGGAGGAGAACACAAGCAGGATATAAC, which ETS1 binding intensity is on record?
Its ETS1 binding intensity is 860.

ACGTCACTTCCGGCGCCGGGGCTCACTTCCTGGTGC was tested. Which ETS1 binding intensity did it give?
The ETS1 binding intensity was 87500.

How did the ETS1 binding intensity turn out when TCCTCTTTCCGTTGTGAGCACCCTGCATCCTGGTGG was run?
The ETS1 binding intensity was 3800.

Which ETS1 binding intensity does the source give for TGGCGGAGGCGCCGGAAGTTTTCCGGCTTTCTGCTG here?
Its ETS1 binding intensity is 4500.

How did the ETS1 binding intensity turn out when GCGCTTCGGGCCCTTCCGGCTTCCCGGGCCTCCCGG was run?
The ETS1 binding intensity was 8330.

With CCACTTCCGGCATGCGCAGGGACGCACCTTCCGGCT as the sequence, how does the ETS1 binding intensity read?
The ETS1 binding intensity was 109000.

How did the ETS1 binding intensity turn out when AGAAGCACACAAGGAAGTGTTTCCGGGACAGAGGGT was run?
Its ETS1 binding intensity is 9030.

GGGAGGCGGAAAGGGGCGGGACCACTTCCGGCCTAG was tested. Which ETS1 binding intensity did it give?
Its ETS1 binding intensity is 22100.

How did the ETS1 binding intensity turn out when GGGCGGGACTTCCGGCAAGGCGCGGAAGCGGCGGTA was run?
The ETS1 binding intensity was 46400.

For CCGGCACTTCCGGCAGGCCAGGGCACTTCCGGGACC, which ETS1 binding intensity is on record?
Its ETS1 binding intensity is 58000.

CCCTCCCCTTCCTGCCTGCCCTTCTTCCGGGGCACC was tested. Which ETS1 binding intensity did it give?
Its ETS1 binding intensity is 8020.

CAAACACATCCTGTTTGCACTTGACTTCCTGTTTTG was tested. Which ETS1 binding intensity did it give?
The ETS1 binding intensity was 37400.

How did the ETS1 binding intensity turn out when AGCACTTCCTCAATTTCTGGCTCTACAGGATATTTC was run?
The ETS1 binding intensity was 16100.

GCTCCACCTTCCGGCCCATGGACACGGATGCCGAGG was tested. Which ETS1 binding intensity did it give?
Its ETS1 binding intensity is 16100.

CGGGCGGAAAGGGAGCTAGAGCATTCTGGGAAATGG was tested. Which ETS1 binding intensity did it give?
Its ETS1 binding intensity is 178.

— the supplement of paper PMC10681739
